Measurements taken from PubChem BioAssay (NCI).
About 79,000 compounds went through this panel and 15% of them were active in at least one assay; those are over-represented in the sample as a whole. The source made the active and inactive calls. No stated cut-off is given here; in the data, active means growth inhibition above about 70%; inactive means the rest.

How the values were obtained:
[1] = NCI Yeast Anticancer Drug Screen. Data for the rad50 strain (AID 155);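 further: 0% = growth of vehicle-only cultures of the same strain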; settings: S. cerevisiae rad50 strain growth inhibition, hits give high values
Outline: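 Yeast carrying a defined DNA repair defect were exposed to test compounds, and growth was compared with vehicle-treated controls to give percent inhibition.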

[2] = NCI Yeast Anticancer Drug Screen. Data for the mec2-1 strain (AID 157); settings: S. cerevisiae mec2-1 strain, hits give high values
Outline: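 Each compound was tested on mec2-1 yeast, a strain altered in DNA damage repair or cell cycle control. Growth inhibition is reported relative to vehicle.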

[3] = NCI Yeast Anticancer Drug Screen. Data for the sgs1 mgt1 strain (AID 161);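 further: 0% = growth of cultures given vehicle only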; settings: S. cerevisiae sgs1 mgt1 strain, hits give high values
Outline: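 Mutant yeast exposed to compound; growth scored against vehicle-only wells.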

[4] = NCI Yeast Anticancer Drug Screen. Data for the cln2 rad14 strain (AID 165);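 further: 0% = growth equal to vehicle treated cultures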; settings: S. cerevisiae cln2 rad14 strain, hits give high values
Outline: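 Test compounds were added to cln2 rad14 yeast cultures; inhibition of growth was then determined by comparison with vehicle treatment.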

[5] = NCI Yeast Anticancer Drug Screen. Data for the bub3 strain (AID 167); settings: S. cerevisiae bub3 mutant strain, hits give high values
Outline: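 Compounds were applied to a genetically altered yeast strain carrying a cell-cycle control defect. Growth inhibition was scored against vehicle-treated controls.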

[6] = NCI Yeast Anticancer Drug Screen. Data for the mlh1 rad18 strain (AID 175); settings: S. cerevisiae mlh1 rad18 strain growth inhibition, hits give high values
Outline: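 Inhibition values reflect reduced growth of mutant yeast versus vehicle-treated controls following compound exposure; the mutations affect DNA damage repair.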

[7] = at 5.0 µM (retest, dose inferred, filed as 0.5)
[8] = at 50.0 µM (retest, dose inferred, filed as 5.0)

Measured: growth inhibition

COc1cc[c]([Sn]([c]2ccc(OC)cc2)([c]2ccc(OC)cc2)[c]2ccc(OC)cc2)cc1
inactive: [1]; [7] 1% | [1]; [8] 1% | [2]; [7] 6% | [2]; [8] 6% | [3]; [7] -5% | [3]; [8] -5% | [4]; [7] -9% | [4]; [8] -9% | [5]; [7] 6% | [5]; [8] 6% | [6]; [7] -14% | [6]; [8] -14%
active: [1]; at 50.0 µM 80.5% | [2]; at 50.0 µM 85.3% | [3]; at 50.0 µM 80.8% | [4]; at 50.0 µM 85.8% | [5]; at 50.0 µM 82.3% | [6]; at 50.0 µM 78.8%

O=S(=O)(OI(OI(OS(=O)(=O)C(F)(F)F)c1ccccc1)c1ccccc1)C(F)(F)F
inactive: [1]; [7] 58% | [2]; [7] 48% | [3]; [7] 44% | [4]; [7] 27% | [5]; [7] 65%
active: [1]; [8] 97% | [1]; at 50.0 µM 89.2% | [2]; [8] 98% | [2]; at 50.0 µM 91.5% | [3]; [8] 98% | [3]; at 50.0 µM 91.7% | [4]; [8] 92% | [4]; at 50.0 µM 91.1% | [5]; [8] 98% | [5]; at 50.0 µM 91% | [6]; [7] 75% | [6]; [8] 97% | [6]; at 50.0 µM 89.2%

Cc1cc(C[P+](c2ccccc2)(c2ccccc2)c2ccccc2)c(C)cc1C[P+](c1ccccc1)(c1ccccc1)c1ccccc1
inactive: [1]; [7] 4% | [1]; [8] 66% | [2]; [7] -9% | [2]; [8] 49% | [3]; [7] 1% | [3]; [8] 61% | [4]; [7] 3% | [4]; [8] 32% | [5]; [7] 3% | [5]; [8] 66% | [6]; [7] 1%
active: [1]; at 50.0 µM 95.1% | [2]; at 50.0 µM 96.7% | [3]; at 50.0 µM 91.6% | [4]; at 50.0 µM 82.5% | [5]; at 50.0 µM 92.1% | [6]; [8] 86% | [6]; at 50.0 µM 94.5%

O=C(N/C(=C/c1ccc(Cl)cc1Cl)c1nc2ccccc2s1)c1ccccc1
active: [1]; [8] 98% | [1]; at 50.0 µM 98.6% | [2]; [8] 98% | [2]; at 50.0 µM 97.7% | [3]; [8] 99% | [3]; at 50.0 µM 98.9% | [4]; [8] 98% | [4]; at 50.0 µM 98.1% | [5]; [8] 98% | [5]; at 50.0 µM 98% | [6]; [8] 98% | [6]; at 50.0 µM 98.2%
inactive: [1]; [7] 27% | [2]; [7] 13% | [3]; [7] 56% | [4]; [7] 14% | [5]; [7] 31% | [6]; [7] 26%

CC1=CC(=O)c2c(O)c3c(c(O)c2C1=O)C1C(O)C(C3=O)C23C(=O)c4c(O)c(C)cc(O)c4C(O)=C2C(=O)CC(O)C13 (stereo not given)
inactive: [1]; [7] -27% | [2]; [7] 7% | [3]; [7] -21% | [4]; [7] 14% | [5]; [7] 12% | [6]; [7] 9%
active: [1]; [8] 93% | [1]; at 50.0 µM 91.5% | [2]; [8] 98% | [2]; at 50.0 µM 93.3% | [3]; [8] 96% | [3]; at 50.0 µM 92.7% | [4]; [8] 97% | [4]; at 50.0 µM 91.3% | [5]; [8] 97% | [5]; at 50.0 µM 91.1% | [6]; [8] 96% | [6]; at 50.0 µM 91.8%

COc1cc(/C=N/NC(=S)Nc2ccccc2)ccc1O
inactive: [1]; [7] -20% | [1]; [8] 13% | [1]; at 50.0 µM 20.8% | [2]; [7] -10% | [2]; [8] 34% | [2]; at 50.0 µM 27.4% | [3]; [7] -7% | [3]; at 50.0 µM 66.7% | [4]; [7] -31% | [4]; [8] 9% | [4]; at 50.0 µM -23.4% | [5]; [7] -11% | [5]; [8] 60% | [6]; [7] -16% | [6]; [8] 49% | [6]; at 50.0 µM 30.1%
active: [3]; [8] 82% | [5]; at 50.0 µM 77.7%

CC(C)(C)NC(=S)N/N=C/c1ccccc1O
inactive: [1]; [7] 48% | [1]; [8] 66% | [2]; [7] 25% | [3]; [7] 40% | [4]; [7] 24% | [4]; [8] 59% | [5]; [7] 36% | [6]; [7] 48%
active: [1]; at 50.0 µM 89% | [2]; [8] 73% | [2]; at 50.0 µM 88.8% | [3]; [8] 88% | [3]; at 50.0 µM 92.5% | [4]; at 50.0 µM 87.2% | [5]; [8] 78% | [5]; at 50.0 µM 88.2% | [6]; [8] 96% | [6]; at 50.0 µM 91%

CC(C)c1ccc2c(c1)CCC1C(C)(CN)CCCC21C (stereo not given)
active: [1]; [8] 100% | [1]; at 50.0 µM 99.2% | [2]; [8] 100% | [2]; at 50.0 µM 99.6% | [3]; [8] 100% | [3]; at 50.0 µM 99.5% | [4]; [8] 99% | [4]; at 50.0 µM 98.7% | [5]; [8] 100% | [5]; at 50.0 µM 99.3% | [6]; [8] 100% | [6]; at 50.0 µM 99.1%
inactive: [1]; [7] 27% | [2]; [7] 0% | [3]; [7] 35% | [4]; [7] -6% | [5]; [7] 10% | [6]; [7] 32%

O=c1cc(N=Nc2ccc(Cl)c(Cl)c2)[nH]c(=O)[nH]1
inactive: [1]; [7] 37% | [2]; [7] 25% | [3]; [7] 54% | [4]; [7] 32% | [6]; [7] 41%
active: [1]; [8] 95% | [1]; at 50.0 µM 85.8% | [2]; [8] 97% | [2]; at 50.0 µM 86.6% | [3]; [8] 97% | [3]; at 50.0 µM 88.7% | [4]; [8] 97% | [4]; at 50.0 µM 89.5% | [5]; [7] 73% | [5]; [8] 97% | [5]; at 50.0 µM 86.8% | [6]; [8] 96% | [6]; at 50.0 µM 82%

C[C@H]1CC[C@@H]2[C@@H](C)[C@H]3[C@H](C[C@H]4[C@@H]5CC=C6C[C@@H](O)CC[C@]6(C)[C@H]5CC[C@]34C)N2C1
inactive: [1]; [7] 27% | [1]; at 50.0 µM 58% | [2]; [7] 28% | [3]; [7] 44% | [4]; [7] 28% | [5]; [7] 48% | [6]; [7] 56%
active: [1]; [8] 98% | [2]; [8] 99% | [2]; at 50.0 µM 93.5% | [3]; [8] 99% | [3]; at 50.0 µM 93.2% | [4]; [8] 98% | [4]; at 50.0 µM 91.2% | [5]; [8] 99% | [5]; at 50.0 µM 93% | [6]; [8] 98% | [6]; at 50.0 µM 86.6%
